# Results: the supplement of paper PMC6555819
# Legend:
# Experiment in all cases: PBM binding z-score (relative to random genomic background probes); higher = stronger binding; sequences stand for … in GC…GCGATTGACAGCGTAGAATGAAGG
# [1] = system: FXR:RXRa (NR concentration 270 nM, RXRa partner concentration 90 nM)
# Procedure, shortened: (§1)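 Each nuclear receptor dimer, without ligand, was incubated for 1 h on custom Agilent 4×180K protein-binding microarrays. Binding was detected with antibodies against each partner (one per run), and scanned fluorescence was regression-normalized. The binding z-scores are referenced to random human genomic background probes.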
# [2] = system: LXRa:RXRa (NR concentration 270 nM, RXRa partner concentration 90 nM)
# Procedure, shortened: as §1
# [3] = system: LXRa homodimer (NR concentration 270 nM)
# Procedure, shortened: as §1
# [4] = system: LXRb:RXRa (NR concentration 270 nM, RXRa partner concentration 90 nM)
# Procedure, shortened: as §1
# [5] = system: LXRb homodimer (NR concentration 270 nM)
# Procedure, shortened: as §1
# [6] = system: PPARa:RXRa (NR concentration 270 nM, RXRa partner concentration 90 nM)
# Procedure, shortened: as §1
# [7] = system: PPARg:RXRa (NR concentration 180 nM, RXRa partner concentration 90 nM)
# Procedure, shortened: as §1
# [8] = system: PPARg:RXRa 270nM:90nM, anti-RXR (NR concentration 270 nM, RXRa partner concentration 90 nM)
# Procedure, shortened: as §1
# [9] = system: PPARg:RXRa 30nM:10nM, anti-RXR (NR concentration 30 nM, RXRa partner concentration 10 nM)
# Procedure, shortened: as §1
# [10] = system: PPARg:RXRa 90nM:30nM, anti-RXR (NR concentration 90 nM, RXRa partner concentration 30 nM)
# Procedure, shortened: as §1
# [11] = system: PPARg:RXRa DBDmut IVT, anti-RXR (DBD mutation: RXRa K156A/R161A, NR concentration 270 nM, RXRa partner concentration 90 nM)
# Procedure, shortened: as §1
# [12] = system: PPARg:RXRa IVT, anti-PPARg (NR concentration 270 nM, RXRa partner concentration 90 nM)
# Procedure, shortened: as §1
# [13] = system: PPARg DBDmut:RXRa IVT, anti-PPARg (DBD mutation: PPARg1 K132A/R137A, NR concentration 270 nM, RXRa partner concentration 90 nM)
# Procedure, shortened: as §1
# [14] = system: PPARg DBDmut IVT, anti-PPARg (DBD mutation: PPARg1 K132A/R137A, NR concentration 270 nM)
# Procedure, shortened: as §1
# [15] = system: PPARg homodimer (NR concentration 180 nM)
# Procedure, shortened: as §1
# [16] = system: PXR:RXRa (NR concentration 270 nM, RXRa partner concentration 90 nM)
# Procedure, shortened: as §1
# [17] = system: PXR homodimer (NR concentration 270 nM)
# Procedure, shortened: as §1
# [18] = system: RARa:RXR (NR concentration 270 nM, RXRa partner concentration 90 nM)
# Procedure, shortened: as §1
# [19] = system: RARa homodimer (NR concentration 270 nM)
# Procedure, shortened: as §1
# [20] = system: RARb:RXRa (NR concentration 270 nM, RXRa partner concentration 90 nM)
# Procedure, shortened: as §1
Sequence,PBM binding z-score [1],PBM binding z-score [2],PBM binding z-score [3],PBM binding z-score [4],PBM binding z-score [5],PBM binding z-score [6],PBM binding z-score [7],PBM binding z-score [8],PBM binding z-score [9],PBM binding z-score [10],PBM binding z-score [11],PBM binding z-score [12],PBM binding z-score [13],PBM binding z-score [14],PBM binding z-score [15],PBM binding z-score [16],PBM binding z-score [17],PBM binding z-score [18],PBM binding z-score [19],PBM binding z-score [20]
ACTAGCTGGCCAAGTTTGGGTCACTCAAACAAAG,-0.286,-0.318,-0.768,0.339,-0.865,1.03,-0.347,0.0249,-0.62,-0.218,-0.306,0.303,-0.848,-0.239,-0.138,0.38,-0.487,0.811,-1.29,1.08
ATCTCTAGGTAAAGTTCAGTGAGAGATCGATAGA,1.25,1.82,1.42,0.981,0.57,2.42,3.37,3.95,2.06,3.46,2.11,2.62,1.04,0.672,1.57,1.77,1.52,1.01,0.975,2.58
CTCGAAAGGACGTGCTCAGGTGAGTATACCAAAC,0.0322,-0.223,-0.388,-0.196,-0.277,-0.124,0.136,-0.268,-0.294,-0.148,-0.218,-0.388,-0.653,-0.179,-0.0329,-0.345,-0.1,0.0274,-0.22,0.749
TCGAGTAGGTTACCAATGGGGCATTCAACTTTCT,0.374,1.64,-0.293,1.55,0.172,1.67,0.652,1.67,1.26,1.67,3.18,3.11,-0.0959,-0.457,0.301,0.506,-0.241,0.916,-0.285,1.14
CTACCAAGGTGACCAAGGTCGTTGATTACTATTC,0.954,0.863,0.0331,1.37,-0.415,1.82,0.763,0.769,-0.239,0.452,1.56,2.32,-0.302,-0.385,0.966,2.3,1.04,2.16,-0.214,1.65
TCGAGTAGGTAAGTCGGGGCATTCAGCCAACATA,-0.0236,-0.0704,-0.439,-0.175,-0.922,0.0443,-0.3,0.0863,0.929,0.572,1.34,0.805,-1.3,-0.763,-0.452,-0.238,-0.436,-0.22,-0.413,-0.182
ATCTCTAGGTAAGACTCACTTCAGTGAAGAACGC,0.0875,0.0793,-0.134,0.11,0.863,0.00782,0.276,0.0551,0.479,0.192,1.59,1.19,0.772,1.01,0.77,-0.228,0.171,-0.265,0.334,-0.0456
CCTGCTAGGTCAATGGTCAGCAAAAGCAGCTCGC,2.97,2.15,0.13,1.33,-0.077,3.32,4.8,5.15,2.5,4.66,4.13,3.94,-0.42,-0.782,0.701,0.88,-0.358,1.49,-0.178,3.86
ATATGTAGGTTAGCTTGGGTCATTCAGACTAGGC,2.44,5.2,0.866,2.43,0.362,3.42,3.84,3.34,1.32,2.41,6.6,5.97,1.34,1.95,1.5,2.77,0.807,2.26,0.877,1.89
GCTAGCAGGCCGTTTGGGTCACTCAATGACGGGC,0.0511,-0.392,-0.828,-0.0413,-1.11,0.602,-0.107,-0.514,-0.56,-0.437,-0.553,-0.27,-1.62,-1.46,-0.598,0.292,-0.556,0.575,-1.38,1.14
CAAACTAGGTTAAGGTCAAAGTCGGTTTGTGCCA,5.87,5.27,3.87,4.36,1.08,5.45,7.13,6.97,5.07,7.2,7.61,7.5,2.24,3.72,4.36,5.2,3.07,5.71,2.29,4.32
CGAACGAGGGCATGACTTGATAGCAAATGCCGAT,0.404,0.369,-0.781,0.0827,-0.668,1.26,1.28,0.865,-0.352,0.26,2.69,1.81,-0.27,-0.449,-0.43,0.219,-0.361,0.614,-0.682,2.01
TAGTCTAGGTCATGCGGGCCAGTATAGTGTCGGC,4.02,3.48,1.36,1.76,1.87,3.92,4.97,4.56,1.78,3.81,5.79,6.05,2.08,2.16,1.27,1.58,0.355,2.07,0.351,3.85
TCGAGTAGGTTACCAATGGGGCATTTAGCTTTCT,0.00953,1.35,-0.662,1.09,-0.721,1.22,0.144,1.33,1.33,1.2,3.03,2.59,-0.535,-0.583,-0.292,0.195,-0.763,0.343,-1.23,0.686
